Assay results from ChEMBL document CHEMBL3988442, “University of Dundee, Small-Polar-MMV Screening Library” (2021).
The campaign covered roughly 48,000 compounds. About 13,000 (27%) showed an effect of 50% or more. Some of the results follow.

System: Wolbachia pipientis
Assay: Anti-Wolbachia Cell-Based Screen
Type: functional
Set-up: scale not given: in the data most compounds retested in dose-response had high values
Conditions: 5 µM

In order of falling “Percent Effect” value:
1. COCCN1C(=O)CO[C@H]2CN(Cc3cccc(OC)c3F)C[C@@H]21  149.6%
2. CN1CCC(c2nnc3n2CCN(S(=O)(=O)c2ccccc2Cl)C3)CC1  149.5%
3. O=C(c1ccc(=O)[nH]n1)N1CCNCC1c1ccccc1 (stereo unspecified)  145.5%
4. c1nnc(Nc2cncc(C3CCCN3CC3CC3)n2)s1 (stereo unspecified)  143.4%
5. COCCN1C(=O)CO[C@H]2CN(Cc3ccccc3Cl)C[C@@H]21  128.8%
6. CSc1[nH]nc(NC(=O)c2cccnc2)c1C#N  127.6%
7. CSc1[nH]nc(NC(=O)c2cccs2)c1C#N  125.8%
8. CC(C)COCC1CN(C(=O)c2cscn2)Cc2ncn(C)c21.O=C(O)C(F)(F)F (stereo unspecified)  123.8%
9. Cc1cc(-n2cnnn2)n2ncnc2n1  118.9%
10. CC(C)CS(=O)(=O)N1C[C@H]2C[C@H](C(=O)N(C)C)[C@@H](C1)O2  117.8%
11. Cc1cc(-n2cncn2)n2ncnc2n1  116%
12. CC(C)CS(=O)(=O)N1C[C@H]2C[C@H](C(=O)N3CCOCC3)[C@@H](C1)O2  113.5%
13. CSc1[nH]nc(NC(=O)c2ccncc2)c1C#N  113.4%
14. CC(C)CS(=O)(=O)N1C[C@H]2C[C@H](C(=O)N3CCCC3)[C@@H](C1)O2  109.6%
15. Cc1csc2c(C3CCCN(C(=O)CCCn4cncn4)C3)nc(C)n12 (stereo unspecified)  105.3%
16. CN1CCCC1c1nnc2n1CCN(S(=O)(=O)c1ccccc1Cl)CC2 (stereo unspecified)  104.7%
17. C[C@@H]1CN(Cc2ccncc2)C[C@@]1(O)C1CC1  102.1%
18. Cc1cnc(C(=O)N2Cc3ncn(C)c3C(COCC(C)C)C2)cn1.O=C(O)C(F)(F)F (stereo unspecified)  101.6%
19. CSc1[nH]nc(NC(=O)c2ccccc2)c1C#N  100.8%
20. CC(C)CS(=O)(=O)N1C[C@H]2C[C@H](C(=O)N3CCN(C)CC3)[C@@H](C1)O2.O=C(O)C(F)(F)F  100.5%
21. Cc1csc2c(C3CCCN(C(=O)CCn4cncn4)C3)nc(C)n12 (stereo unspecified)  98.48%
22. COc1ccc2c(c1OC)Cc1c-2nc(N)c(C#N)c1C1CCOC1 (stereo unspecified)  97.76%
23. CN1CCCC(c2nnc3n2CCN(S(=O)(=O)c2ccccc2Cl)C3)C1 (stereo unspecified)  97.31%
24. C[C@@H]1CN(Cc2ccncc2)C[C@]1(C)O  97.25%
25. N#Cc1c(N)nc2c(c1C1CCOC1)CCc1cc(O)ccc1-2 (stereo unspecified)  95.46%
26. CN1CCC(c2nnc3n2CCN(S(=O)(=O)c2ccccc2)C3)CC1  90.65%
27. Cc1csc2c(C3CCCN(C(=O)CCn4ccnc4)C3)nc(C)n12 (stereo unspecified)  85.68%
28. Cc1csc2c(C3CCCN(C(=O)Cn4cncn4)C3)nc(C)n12 (stereo unspecified)  83.22%
29. c1ccc(CCN2CCCC2c2cncc(Nc3nncs3)n2)cc1 (stereo unspecified)  77.51%
30. Cc1nc(C)n(CC(=O)N2CCCC(c3nc(C)n4c(C)csc34)C2)n1 (stereo unspecified)  71.32%
31. Cc1csc2c(C3CCN(C(=O)Cn4cncn4)CC3)nc(C)n12  67.21%
32. COc1ccc2c(c1)Cc1c-2nc(N)c(C#N)c1C1CCOC1 (stereo unspecified)  55.98%
33. C[C@@H]1CN(CC(C)(C)N2CCCCC2)C[C@@]1(O)C1CC1  17.38%
34. Cc1ccc(C(=O)NCCCN(C(C)C)S(C)(=O)=O)c(=O)[nH]1  16.76%
35. Cn1cnc2c1C(COCC1CC1)CN(C(=O)Cc1ccsc1)C2.O=C(O)C(F)(F)F (stereo unspecified)  12.67%
36. CS(=O)(=O)Cc1ccc(NC(=O)c2cccnc2)cc1F  11.8%
37. Cc1cc(Cl)ccc1C(=O)N[C@H]1CN(S(C)(=O)=O)C[C@@H]1C1CC1  11.67%
38. Cc1cc(N2CCCC2Cn2nc(C)cc2C)n2ncnc2n1 (stereo unspecified)  10.49%
39. Cc1ccsc1[C@@H]1CCN(C(=O)CCCn2cncn2)C[C@H]1O  10.3%
40. Cc1cc(C)cc(-c2cc(C3CCOC3)c(C#N)c(N)n2)c1 (stereo unspecified)  8.915%
41. CCOc1ccc(CN2C(=O)CC(CC)(CC)C2=O)nc1  8.891%
42. N#Cc1cc(NC(=O)c2ccccc2)ccc1N1CCC(O)CC1  8.386%
43. CCOCc1cccc(NC(=O)C2COCCO2)c1 (stereo unspecified)  8.112%
44. CC(C)CS(=O)(=O)N1C[C@H]2C[C@H](C(=O)NCc3ccccc3)[C@@H](C1)O2  6.255%
45. CCc1nnc2n1CCN(CCS(=O)(=O)c1ccccc1)C2  5.511%
46. CC(Oc1ccc(OCc2ncc(C(C)C)o2)cc1)C(N)=O (stereo unspecified)  3.924%
47. O=C(NCC1CCCN1CCc1ccccc1)NCC1(O)CCC1 (stereo unspecified)  3.682%
48. CCC1CN(C(=O)c2ccc(=O)[nH]n2)CCC(=O)N1Cc1ccccc1 (stereo unspecified)  3.625%
49. COCCN1C(=O)CO[C@@H]2CN(S(=O)(=O)c3ccccc3)C[C@H]21  3.273%
50. CCOc1c(Cl)cccc1NCc1cc(C)on1  3.225%
51. COCCN(C(=O)c1ccc(OC)cc1)c1ccc(C#N)cc1  3.07%
52. Cc1csc(N2CCN(C(=O)CCn3cncn3)CC2)n1  2.857%
53. CC(C)(C)NC(=O)c1ccccc1NC(=O)c1ccncc1  2.582%
54. O=C(c1ccc2ccccc2c1)C1CCCN(C(=O)Cn2cncn2)C1 (stereo unspecified)  2.145%
55. COCCN1C(=O)CO[C@H]2CN(S(=O)(=O)c3ccccc3)C[C@H]21  1.954%
56. CCCS(=O)(=O)N1C[C@H]2C[C@H](C(=O)N(C)C)[C@@H](C1)O2  1.854%
57. CN(C)C(=O)[C@H]1C[C@@H]2CN(S(=O)(=O)c3ccccc3)C[C@H]1O2  1.569%
58. Cc1cnc(N2C[C@H]3C[C@H](C(=O)N4CCN(C)CC4)N(C)[C@H]3C2)nc1.O=C(O)C(F)(F)F.O=C(O)C(F)(F)F.O=C(O)C(F)(F)F  1.417%
59. CS(=O)(=O)CCCNC1(c2ccc(Br)cc2)CCC1  1.327%
60. CC(NC(=O)CSCC#N)c1cccc(NC(=O)c2ccccc2)c1 (stereo unspecified)  1.227%
61. CNc1ccnc(N2C[C@@H](C)[C@](O)(C3CC3)C2)n1  0.4082%
62. CC(NC(=O)c1cccs1)C(=O)NS(=O)(=O)Cc1ccc(C#N)cc1 (stereo unspecified)  0.007489%
63. O=S(=O)(c1ccccc1Cl)N1CCCC(c2ncc[nH]2)C1 (stereo unspecified)  -0.103%
64. CC(C)CN1CCS(=O)(=O)[C@@H]2CCN(S(=O)(=O)CC(C)C)CC[C@@H]21.O=C(O)C(F)(F)F  -0.8095%
65. CCc1csc(C2CCCN(C(=O)CCn3cc(C)cn3)C2)n1 (stereo unspecified)  -1.231%
66. Cc1cc(CN2CCOC(CN(C)c3cccnn3)C2)no1 (stereo unspecified)  -1.412%
67. O=C(NCC1CCCCC1)N1C[C@H]2C[C@H](C(=O)N3CCCC3)[C@@H](C1)O2  -1.453%
68. Cc1cc(S(C)(=O)=O)c(C)c(S(=O)(=O)NCC2CCC2)c1  -2.164%
69. COCCCN1CCCN(C(C)C(=O)Nc2ccnn2C(C)C)CC1 (stereo unspecified)  -2.846%
70. C[C@@H]1CN(Cc2nnc(-c3cccnc3)o2)CC[C@]1(C)O  -2.885%
71. O=C(NC(CC(F)(F)F)c1ccc(Cl)cc1)c1nc(=O)[nH][nH]1 (stereo unspecified)  -2.983%
72. COc1cc(-c2cc(C3CCOC3)c(C#N)c(N)n2)ccc1O (stereo unspecified)  -3.198%
73. Cc1ccc(=O)n(CC(=O)N2CCCC(c3nc(C)c(C)s3)C2)n1 (stereo unspecified)  -3.398%
74. c1ccc2oc(N3CCn4c(nnc4C4CC4)C3)nc2c1  -3.429%
75. COCCN1C(=O)CO[C@H]2CN(Cc3ccccc3OC)C[C@H]21  -3.474%
76. Cc1nc(C)n(CC2CCCN2CC(=O)Nc2nncs2)n1 (stereo unspecified)  -3.74%
77. CCc1cc(N2CCC(F)(F)CC2)n2nc(C)c(C)c2n1  -3.857%
78. COCCN1C(=O)CO[C@H]2CN(CCCc3ccccc3)C[C@H]21  -4.545%
79. COc1ccc(-c2cc(C3CCOC3)c(C#N)c(N)n2)cn1 (stereo unspecified)  -5.09%
80. CC(C)c1nc(CC(=O)N2CCCC(n3cncn3)C2)cs1 (stereo unspecified)  -6.104%
81. N#Cc1cc(NC(=O)c2ccncc2)ccc1N1CCC(O)CC1  -6.115%
82. Cl.NC(=O)COc1ccc(CNCc2ccc(F)cc2F)cc1  -6.385%
83. Cc1cc(NCc2ccccc2CN2CCCCC2)n2ncnc2n1  -7.326%
84. CC1CCCN(Cc2ccc(CNC(=O)NCc3ccncc3)cc2)C1 (stereo unspecified)  -7.368%
85. O=C(NCC(F)(F)C(F)F)c1cccnc1  -7.591%
86. O=C(c1ccc(=O)[nH]n1)N1CCCC1CCc1ccccc1 (stereo unspecified)  -7.859%
87. Cc1cc(N2CCCCC2Cn2nc(C)cc2C)n2ncnc2n1 (stereo unspecified)  -7.962%
88. COCCN(C)C[C@H]1CC[C@@H](Cc2ccc3c(cnn3C)c2)O1  -8.226%
89. CN(C)Cc1nc(C(C)(C)NC(=O)C2CC(=O)N(CC3CC3)C2)no1 (stereo unspecified)  -8.829%
90. Cn1cnc2c1C(COCC1CC1)CN(C(=O)c1cscn1)C2.O=C(O)C(F)(F)F (stereo unspecified)  -8.988%
91. COCC1CN(C(=O)COc2ccccc2C)Cc2ncn(C)c21.O=C(O)C(F)(F)F (stereo unspecified)  -9.212%
92. CCc1nc2n(n1)CC(Nc1cc(C)nc3ncnn13)CC2 (stereo unspecified)  -9.549%
93. O=C(NCC1CCCCC1)N1C[C@H]2C[C@H](C(=O)N3CCOCC3)[C@@H](C1)O2  -10.09%
94. Cc1nc(C)n(C2CCCN(C(=O)CCCn3ccnc3)C2)n1 (stereo unspecified)  -10.35%
95. CCCN1CCCC2(CCN(C(=O)CCCn3cncn3)C2)C1=O (stereo unspecified)  -10.51%
96. CN1CCN(c2ccc(NC(=O)c3cccs3)c(C(F)(F)F)c2)CC1  -12.21%
97. COc1ccnc(N2CCN(C(=O)c3cnc(C4CC4)s3)CC2)n1  -14.05%
98. Cn1cnnc1S(=O)(=O)C1CCN(S(=O)(=O)c2c(Cl)cccc2Cl)CC1  -14.3%
99. C[S+]([O-])c1nncn1CC(=O)c1cccc(C(F)(F)F)c1 (stereo unspecified)  -15.18%
100. CC(=O)NCCc1ccc(S(=O)(=O)N(C)C(C)C(C)(C)C)s1 (stereo unspecified)  -15.89%
101. COc1ccc2c(c1)CCCC2CC(=O)NCC(C)(C)C(=O)O (stereo unspecified)  -16.88%
102. CNC(=O)CS(=O)(=O)C1CCN(S(=O)(=O)c2cccc(Cl)c2C)CC1  -17.28%
103. CN1CCC(N2CCOC[C@H]2c2nc(C(C)(C)C)c[nH]2)CC1  -19.67%
104. CN(C(=O)c1cccn1C)C1CCC(NC(=O)OC(C)(C)C)CC1 (stereo unspecified)  -22.93%
105. O=C(c1coc(-c2ccccc2)n1)N1CCS(=O)(=O)CC1  -26.15%
106. COc1cccc([C@H]2CN(C(=O)c3nnc4n3CCCC4)C[C@@H]2N)c1  -27.9%
107. Clc1ccc2cccnc2c1CN1CCn2c(nnc2C2CC2)C1  -29.6%
108. COc1ccc(C(C)C)cc1C1CC(=O)NCc2nc(N(C)C)sc21 (stereo unspecified)  -38.77%
109. O=c1[nH]nc2n1CCN(S(=O)(=O)c1ccccc1Cl)C2  -39.65%
110. CC(C)NC(=O)N1C[C@H]2C[C@H](C(=O)N3CCCC3)[C@@H](C1)O2  -51.72%
111. COc1cccc(OCC2CCCN(C(=O)CCn3ccnc3)C2)c1 (stereo unspecified)  -97.21%
